PubChem BioAssay AID1159580 (chemical genetic matrix, 2015)
Hit rate of the full screen: of about 5,500 compounds, about 2,000 (36%) were called active. Not shown: some 18% with an inconclusive outcome. Rule as the data show it: active = normalized growth mostly below about 0.91 (no sharp cut-off); inconclusive = no clear call, values can overlap the other calls; inactive = mostly above about 0.92. Some of the results follow.

Assay: chemical genetic growth profiling, strain panel (AID 1159580);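 also: tested at 20 µM; growth read once vehicle control cultures reached saturation at 30 °C; 1 = growth at the plate median or of vehicle wells; lower values mean less growth of the strain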
Conditions: growth OD

Measured: normalized growth

CCCCC1=NC2(CCCC2)C(=O)N1Cc1ccc(-c2ccccc2-c2nn[nH]n2)cc1
inactive: S. cerevisiae deletion strains, locus YKL009W, strain mrt4, active compounds read low 0.952 | S. cerevisiae deletion strains, locus YKL068W, active compounds read low 0.98 | S. cerevisiae deletion strains, locus YKL085W, strain MDH1 (second series), active compounds read low 0.986 | S. cerevisiae deletion strains, locus YKL085W, strain MDH1, active compounds read low 0.986 | S. cerevisiae deletion strains, locus YKL160W, strain elf1, active compounds read low 1.01 | S. cerevisiae deletion strains, locus YKL190W, strain CNB1, active compounds read low 0.986 | S. cerevisiae deletion strains, locus YKR001C, strain vps1, active compounds read low 0.996 | S. cerevisiae deletion strains, locus YKR026C, strain gcn3, active compounds read low 1.01 | S. cerevisiae deletion strains, locus YKR091W, strain srl3, active compounds read low 1.02 | S. cerevisiae deletion strains, locus YLL001W, strain dnm1, active compounds read low 1.01 | S. cerevisiae deletion strains, locus YLL026W, active compounds read low 1.02 | S. cerevisiae deletion strains, locus YLL041C, strain sdh2, active compounds read low 1.01 | S. cerevisiae deletion strains, locus YLR027C, strain aat2, active compounds read low 0.999 | S. cerevisiae deletion strains, locus YLR039C, strain RIC1, active compounds read low 0.969 | S. cerevisiae deletion strains, locus YLR058C, strain SHM2, active compounds read low 0.964 | S. cerevisiae deletion strains, locus YLR102C, strain apc9, active compounds read low 0.981 | S. cerevisiae deletion strains, locus YLR113W, strain HOG1, active compounds read low 1.02 | S. cerevisiae deletion strains, locus YLR221C, strain rsa3, active compounds read low 1.01 | S. cerevisiae deletion strains, locus YLR258W, strain gsy2, active compounds read low 1.02 | S. cerevisiae deletion strains, locus YLR262C, strain YPT6 (second series), active compounds read low 1.04 | S. cerevisiae deletion strains, locus YLR262C, strain YPT6, active compounds read low 0.947 | S. cerevisiae deletion strains, locus YLR268W, strain sec22, active compounds read low 1.09 | S. cerevisiae deletion strains, locus YLR320W, strain mms22, active compounds read low 1.02 | S. cerevisiae deletion strains, locus YLR330W, strain CHS5, active compounds read low 0.987 | S. cerevisiae deletion strains, locus YLR342W, strain FKS1 (second series), active compounds read low 0.96 | S. cerevisiae deletion strains, locus YLR342W, strain FKS1, active compounds read low 1.02 | S. cerevisiae deletion strains, locus YLR357W, strain rsc2, active compounds read low 1.01 | S. cerevisiae deletion strains, locus YLR370C, strain arc18, active compounds read low 1.01 | S. cerevisiae deletion strains, locus YLR371W, strain rom2, active compounds read low 0.972 | S. cerevisiae deletion strains, locus YLR384C, strain iki3, active compounds read low 1 | S. cerevisiae deletion strains, locus YLR418C, strain cdc73, active compounds read low 0.993 | S. cerevisiae deletion strains, locus YML016C, strain PPZ1, active compounds read low 0.984 | S. cerevisiae deletion strains, locus YML032C, strain rad52, active compounds read low 1.02 | S. cerevisiae deletion strains, locus YML120C, strain ndi1, active compounds read low 0.997 | S. cerevisiae deletion strains, locus YML124C, strain tub3, active compounds read low 0.977 | S. cerevisiae deletion strains, locus YMR058W, strain fet3, active compounds read low 1 | S. cerevisiae deletion strains, locus YMR078C, strain ctf18, active compounds read low 0.991 | S. cerevisiae deletion strains, locus YMR125W, strain sto1, active compounds read low 1.01 | S. cerevisiae deletion strains, locus YMR129W, active compounds read low 1.01 | S. cerevisiae deletion strains, locus YMR205C, strain PFK2, active compounds read low 1.03 | S. cerevisiae deletion strains, locus YMR223W, strain ubp8, active compounds read low 0.957 | S. cerevisiae deletion strains, locus YMR231W, strain pep5, active compounds read low 1.02 | S. cerevisiae deletion strains, locus YMR263W, strain SAP30, active compounds read low 0.998 | S. cerevisiae deletion strains, locus YMR307W, strain GAS1, active compounds read low 0.964 | S. cerevisiae deletion strains, locus YNL067W, strain RPL9B, active compounds read low 1.04 | S. cerevisiae deletion strains, locus YNL071W, strain lat1, active compounds read low 1 | S. cerevisiae deletion strains, locus YNL128W, strain TEP1, active compounds read low 0.968 | S. cerevisiae deletion strains, locus YNL153C, strain GIM3, active compounds read low 1.03 | S. cerevisiae deletion strains, locus YNL183C, strain NPR1, active compounds read low 0.966 | S. cerevisiae deletion strains, locus YNL209W, strain ssb2, active compounds read low 1.01 | S. cerevisiae deletion strains, locus YNL233W, strain BNI4, active compounds read low 1.04 | S. cerevisiae deletion strains, locus YNL248C, strain rpa49, active compounds read low 1.04 | S. cerevisiae deletion strains, locus YNL250W, strain rad50, active compounds read low 0.978 | S. cerevisiae deletion strains, locus YNL271C, strain bni1, active compounds read low 1 | S. cerevisiae deletion strains, locus YNL298W, strain CLA4, active compounds read low 0.971 | S. cerevisiae deletion strains, locus YNL307C, strain MCK1, active compounds read low 0.99 | S. cerevisiae deletion strains, locus YNL322C, strain KRE1 (second series), active compounds read low 1.03 | S. cerevisiae deletion strains, locus YNL322C, strain KRE1, active compounds read low 0.986 | S. cerevisiae deletion strains, locus YNR049C, strain mso1, active compounds read low 1 | S. cerevisiae deletion strains, locus YNR052C, strain pop2, active compounds read low 0.999 | S. cerevisiae deletion strains, locus YOL006C, strain TOP1, active compounds read low 1.1 | S. cerevisiae deletion strains, locus YOL012C, strain htz1 0.917 | S. cerevisiae deletion strains, locus YOL147C, strain pex11, active compounds read low 0.992 | S. cerevisiae deletion strains, locus YOR001W, strain rrp6, active compounds read low 1.01 | S. cerevisiae deletion strains, locus YOR061W, strain CKA2, active compounds read low 0.97 | S. cerevisiae deletion strains, locus YOR069W, strain VPS5, active compounds read low 0.991 | S. cerevisiae deletion strains, locus YOR070C, strain gyp1, active compounds read low 1.01 | S. cerevisiae deletion strains, locus YOR080W, strain dia2, active compounds read low 1 | S. cerevisiae deletion strains, locus YOR083W, strain WHI5, active compounds read low 1.03 | S. cerevisiae deletion strains, locus YOR106W, strain vam3, active compounds read low 1.02 | S. cerevisiae deletion strains, locus YOR136W, strain idh2, active compounds read low 0.967 | S. cerevisiae deletion strains, locus YOR144C, strain elg1, active compounds read low 0.987 | S. cerevisiae deletion strains, locus YOR184W, strain ser1, active compounds read low 0.979 | S. cerevisiae deletion strains, locus YOR231W, strain MKK1, active compounds read low 0.981 | S. cerevisiae deletion strains, locus YOR265W, strain rbl2, active compounds read low 1.01 | S. cerevisiae deletion strains, locus YOR270C, strain vph1, active compounds read low 1.08 | S. cerevisiae deletion strains, locus YOR290C, strain snf2, active compounds read low 1.01 | S. cerevisiae deletion strains, locus YOR316C, strain cot1, active compounds read low 0.984 | S. cerevisiae deletion strains, locus YPL051W, strain arl3, active compounds read low 0.984 | S. cerevisiae deletion strains, locus YPL055C, strain LGE1, active compounds read low 0.959 | S. cerevisiae deletion strains, locus YPL078C, strain atp4, active compounds read low 1.01 | S. cerevisiae deletion strains, locus YPL106C, strain sse1, active compounds read low 1.01 | S. cerevisiae deletion strains, locus YPL240C, strain hsp82, active compounds read low 1 | S. cerevisiae deletion strains, locus YPL241C, strain CIN2, active compounds read low 0.99 | S. cerevisiae deletion strains, locus YPL256C, strain CLN2, active compounds read low 0.985 | S. cerevisiae deletion strains, locus YPR119W, strain clb2, active compounds read low 0.986 | S. cerevisiae deletion strains, locus YPR141C, strain kar3, active compounds read low 0.971 | S. cerevisiae deletion strains, locus YPR163C, strain tif3, active compounds read low 0.995 | S. cerevisiae deletion strains, locus YPR167C, strain met16, active compounds read low 0.991 | S. cerevisiae deletion strains, strain wtn01, active compounds read low 1.02 | S. cerevisiae strains, strain wild type, active compounds read low 0.978
